Bioassay records deposited in PubChem by National Center for Advancing Translational Sciences (NCATS).
RE007 growth inh: qHTS Assay for Inhibitors of the HIV-1 protein Vpr. S. pombe RE007 Vpr strain, BacTiter-Glo ATP luminescence, 24 h. Potency, µM (top dose mostly 92.2 µM), for inactives: top-dose activity change, negative = less growth, most hits filed as inhibitors. actives 0.21% (n = 360,000); active means well fitted falling curve with a large enough effect; inconclusive means small, poorly fitted or top-dose-only effect; inactive means no such curve, though single readings can be large or run the other way; further: nearly all actives have a fitted effect of over 50% in size
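Fission yeast strain RE007, carrying one chromosomally integrated HIV-1 vpr copy, was seeded at OD 0.01 in PMG+AL medium with 23 nL pinned compound. After 24 h at 30 °C and 99% humidity, viability was read by BacTiter-Glo luminescence.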
AMA1-RON2 inh: qHTS for Inhibitors of AMA1-RON; Towards Development of Antimalarial Drug Lead: Primary Screen | actives 0.2% (n = 360,000) | AlphaScreen AMA1-biotinylated RON2 peptide binding | Potency, µM (titrated, usually from 58.2 µM), for inactives: at the top dose activity change, negative = inhibition, actives largely listed as inhibitors;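 further: 0% = vehicle wells and -100% = peptide control; nearly all actives have a fitted effect of over 45% in size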
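AMA1 (3D7) with his tag at 25 nM final met compounds first, then biotinylated RON2 peptide at 25 nM; detection used donor plus acceptor beads, 10 µg/mL apiece, read by AlphaScreen after 30 min at room temperature.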
AmpC inh detg: qHTS Inhibitors of AmpC Beta-Lactamase (assay with detergent) | P00811 | AmpC hydrolysis of nitrocefin, absorbance 480 nm, 0.01% Triton | Potency, µM (top dose mostly 114 µM), without a hit: at the highest dose activity change, negative = inhibition, usual class: inhibitors | actives 0.041% (n = 370,000) | AID 485294, 2010;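 further: 0% = no-compound wells and -100% = no-enzyme wells; nearly all actives have a fitted effect of over 25% in size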
Target sequence (P00811 whole entry, looked up): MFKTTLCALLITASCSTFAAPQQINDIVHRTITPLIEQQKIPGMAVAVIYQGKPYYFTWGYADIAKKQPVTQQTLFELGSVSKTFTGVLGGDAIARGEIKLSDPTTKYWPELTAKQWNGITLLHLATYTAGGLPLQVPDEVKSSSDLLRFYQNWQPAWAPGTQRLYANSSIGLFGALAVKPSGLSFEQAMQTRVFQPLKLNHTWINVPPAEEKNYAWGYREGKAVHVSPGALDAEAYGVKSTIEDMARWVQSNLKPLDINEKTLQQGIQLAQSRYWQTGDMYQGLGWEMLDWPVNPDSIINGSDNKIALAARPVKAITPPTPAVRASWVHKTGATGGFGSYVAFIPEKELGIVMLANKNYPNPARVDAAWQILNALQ
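AmpC (5.3 nM in the dispensed reagent) in 20 mM phosphate pH 7.0 with 0.01% (detergent screen) or 0.0001% Triton X-100 was preincubated with compounds for 15 min at room temperature. Nitrocefin was then added from an 800 uM solution, and hydrolysis was followed at 480 nm.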
AmpC no deterg: qHTS Inhibitors of AmpC Beta-Lactamase (assay without detergent); AmpC nitrocefin hydrolysis, absorbance 480 nm, 0.0001% Triton; Potency, µM (titrated, usually from 57.1 µM), without a hit: top-dose activity change, negative = inhibition, most hits filed as inhibitors; actives 0.52% (n = 330,000); AID 485341, 2010;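 further: plate controls were no compound for no effect and no enzyme for full effect; nearly all actives have a fitted effect of over 20% in size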
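20 mM phosphate pH 7.0 + 0.01% (detergent screen) or 0.0001% Triton X-100; 5.3 nM AmpC reagent; cpd preinc 15 min RT; nitrocefin (800 uM stock) to start; A480 q20 s × 4 min; Activity was normalised to no-enzyme and no-compound control wells.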
Sm TGR inh: qHTS Assay for the Inhibitors of Schistosoma Mansoni Peroxiredoxins | purified TGR, DTNB reduction, TNB absorbance 405 nm | Potency, µM (top dose mostly 114 µM), inactives show top-dose activity change, negative = inhibition, actives largely listed as inhibitors | Schistosoma mansoni thioredoxin glutathione reductase (TGR), Q962Y6 | actives 3% (n = 360,000); further: nearly all actives have a fitted effect of over 60% in size
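Kinetic colorimetric format: TGR-catalysed, NADPH-driven DTNB reduction monitored via TNB absorbance. Enzyme dispensed at 20 nM; compound exposure 15 min at room temperature before reaction start.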
Active calls of the source: *; u = inconclusive; x = not tested or not shown; [ ] = dose if it differs, or a comment. Sampled rows, rich in hits. Any-hit rate of the full collection: about 3.2%. Unless noted, the call rests on the fitted dose curve; in most records, active means well fitted curve in the direction sought with a large enough effect; inconclusive means small, poorly fitted or top-dose-only effect, or another doubt; inactive means no such curve, though single readings can be large; an effect the other way counts as inactive or inconclusive. Unless noted, on the % scale 0 is the no-effect control and ±100 the full control effect; potency means the concentration at half of the fitted maximal effect.

SMILES	RE007 growth inh	AMA1-RON2 inh	AmpC inh detg	AmpC no deterg	Sm TGR inh
CCOc1cc(C2C(C#N)=C(N)OC(C)=C2C(C)=O)cc(Br)c1O (stereo not given)	-5%	-11%	-8%	-21%	50µM*
O=C(CSc1ccc(-c2ccco2)nn1)Nc1ccc(F)cc1	4%	13%	-6%	-51%	u
O=C(CSc1nc(=O)[nH]c2c1CCCC2)NCc1ccccc1Cl	x	x	10%	x	-2%
O=C1C=C(N2CCOCC2)c2ccccc2C1=O	-21%	-22%	u	-17%	u
CCSC1=NC2(CCN(C(=O)NC3CCCCC3)CC2)N=C1c1ccc(C)cc1	x	x	-11%	x	6%
CCOc1ccc(NC(=O)CSc2ccc(-c3ccco3)nn2)cc1	40%	14%	-2%	-41%	u
COc1cccc(NC(=O)C2C3C=CC(O3)C2C(=O)NCc2cccnc2)c1 (stereo not given)	-11%	1%	u	-5%	50µM*
Cc1ccc(CNC(=O)C2COc3ccccc3C2)cc1 (stereo not given)	x	x	15%	x	9%
O=C1NC(=O)/C(=C\c2ccc(N3CCOCC3)o2)N1	1%	92%	-8%	-16%	8.9µM*
Cc1[nH]c2ccccc2c1NC(=O)CN1CCN(C(=O)c2ccco2)CC1	-6%	-19%	7%	-2%	32µM*
COc1ccc(N2CCN(C(=O)c3cn(C)c4ccc(S(=O)(=O)N(C)C5CCCCC5)cc4c3=O)CC2)cc1	x	x	-5%	x	-3%
O=C(Oc1oc(-c2ccco2)nc1C=Nc1ccccc1)c1ccco1	u	-6%	-1%	-10%	1.6µM*
Cc1cccc(NC(=O)c2c(C)cc(C)nc2SCC(=O)c2ccccc2)c1	x	x	-5%	x	0%
Cc1ccc(NC(=O)c2cc(S(=O)(=O)N3CCCCC3)c[nH]2)cc1F	-2%	5%	-15%	-27%	-1%
CN(C)CC/C=C1\c2ccccc2COc2ccccc21	3%[18.4 µM]	-5%	1%	-6%	14µM*
Cc1ccccc1-n1c2nc(=O)[nH]c(=O)c-2cc2c(Cl)cccc21	x	x	15%	x	-6%
CCC(Oc1ccccc1)C(=O)Nc1ccccc1C(=O)N1CCOCC1 (stereo not given)	1%	18%	5%	-4%	-17%
COc1ccccc1NC(=O)CSc1nnc(COc2ccc(Cl)cc2)n1Cc1ccco1	18%	-13%	u	9%	u
CN1c2ccc([N+](=O)[O-])cc2CC2(C(=O)NC(=O)NC2=O)C1c1ccccc1 (stereo not given)	-1%	-22%	-11%	4µM*	-12%
CCOc1ccccc1NC(=O)c1cc(CC(C)C)oc1C	-30%	7%	4%	0.32µM*	-29%
Cc1cccc(NC(=O)C2C3C=CC(O3)C2C(=O)O)c1C (stereo not given)	-21%	-2%	-1%	-19%	45µM*
CN(c1ccccc1)S(=O)(=O)c1ccc(C(=O)NCC2CCCO2)cc1 (stereo not given)	-7%	-9%	-5%	1%	4%
COc1cc2c(cc1OC)C(c1cc(Br)ccc1F)N(C(=O)CCl)CC2 (stereo not given)	x	-5%	-1%	-1%	0.79µM*
COc1ccc(NC(=O)c2noc3c2CCC3)cc1	40µM*	-9%	-11%	-20%	-23%
CN(C)[C@@H]1C(=O)C(C(=O)NCN2CCCC2)=C(O)[C@@]2(O)C(=O)C3=C(O)c4c(O)cccc4[C@@](C)(O)C3CC12 (stereo not given in full)	x	x	u	15%	7.9µM*
SMILES	RE007 growth inh	AMA1-RON2 inh	AmpC inh detg	AmpC no deterg	Sm TGR inh
CCOC(=O)c1oc2ccccc2c1NC(=O)CCl	-11%	3%	-1%	-10%	5.6µM*
O=C(O)c1ccc(/C=N/NC(=O)c2cc3ccccc3cc2O)cc1	-1%	-5%[11.6 µM]	x	-34%	x
Cc1ccc(N(C(=O)c2cccc(C)c2)S(=O)(=O)c2ccc(Cl)cc2)cc1	x	x	6%	x	-1%
O=C(Nc1ccc(Cl)cc1C(=O)NCc1cccnc1)c1ccco1	-9%	-2%	3%	-22%	8%
COc1ccc(NC(=S)N(CCc2c(C)[nH]c3ccc(C)cc23)Cc2ccco2)cc1	0%	20%	u	18µM*	-8%
CNC(=O)C1CCC(Cn2c(=O)c3sccc3n(CC(=O)NCc3ccc(C)cc3)c2=O)CC1 (stereo not given)	x	x	3%	x	-1%
CC(C)OCCCNC(=O)CCCN1C(=O)CCn2nc(-c3cccn3C)cc21	x	x	3%	x	-9%
COc1ccc(NC(=O)Cn2nc(C)c3c(C)n(-c4ccccc4)nc3c2=O)cc1OC	x	x	12%	x	-1%
c1ccc(CNCCC(Cc2ccccc2)c2ccco2)cc1 (stereo not given)	9%	-8%	3%	0%	-1%
CN(Cc1ccco1)c1ncnc2ccc(-c3ccc4c(c3)OCCO4)cc12	x	x	u	-11%	-4%
CCn1c(O)c(/C=N/N=C2CCCCC2)c2cc(C3=NNC(=O)CC3)ccc21	-10%	20%	11%	27%	40µM*
Cc1cccc(Nc2nc(N)nc(CCl)n2)c1	0%	16%	0%	-16%	14µM*
CC(=O)c1c(C)[nH]c(C(=O)OC(C)C(=O)Nc2cc(S(=O)(=O)N3CCCCC3)ccc2Cl)c1C (stereo not given)	5%	4%	-10%	7.9µM*	8%
CC(=O)c1ccc(NC(=O)c2noc3c2CCC3)cc1	-18%	-19%	u	u	40µM*
COc1ccc2c(c1)CC/C(=C\C=C\c1ccccc1OC)C2=O	-9%	-10%	-16%	-29%	28µM*
CC(=O)N=c1sc2nc3ccccc3nc2n1N(C(C)=O)C(C)=O	-30%	38%	u	-15%	50µM*
CCOC(=O)C1CCN(C(c2cccc(F)c2)c2sc3nc(C)nn3c2O)CC1 (stereo not given)	1%	34%	1%	107%	-7%
CCCC(=O)NC(Oc1ccc(C(C)=O)cc1)C(Cl)(Cl)Cl (stereo not given)	-15%	-4%	0%	-5%	28µM*
COc1ccc(CNC(=O)CCS(=O)(=O)c2cccc3nonc23)cc1	-9%	11%	u	-13%	13µM*
Cc1sc2c(c1C)c(=O)n(-c1ccc(Cl)cc1)c(=O)n2Cc1c(F)cccc1Cl	x	x	2%	x	-1%
CN(C)c1ccc(CNCCC(Cc2ccccc2)c2ccco2)cc1 (stereo not given)	-21%	16µM*	0%	5%	-22%
COc1ccccc1NC(CC(=O)c1ccccc1)C(=O)OCC(=O)c1ccc(F)cc1 (stereo not given)	-13%	-17%	-6%	-21%	20µM*
